High-throughput results deposited in PubChem BioAssay by National Center for Advancing Translational Sciences (NCATS).
The list is not random: actives were taken first. Their share in the collection is about 3.3%.
D3 antag = antagonists of human D3 dopamine receptor; max response, negative = inhibition, %; 360,000 compounds, 2.5% hits; P35462; D3R cells, DiscoveRx beta-arrestin luminescence, antagonist mode; stronger effect = lower value; in the data active = max response below about -50%; inconclusive = no clear call, values can overlap the other calls; also: % is scaled to controls: 0 for no effect and ±100 for the full control effect
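Cells plated overnight at 1500 cells/well, then exposed to library compounds with dopamine controls for 90 minutes at 37 degrees C. DiscoveRx reagent added for 30–60 minutes at room temperature; luminescence read, quantitative HTS format.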
LDHA block = inhibitors of human lactate dehydrogenase A. activity change, % (values are at about 110 or 230 µM). 480,000 compounds, 0.15% hits. purified LDHA, NADH/diaphorase-resazurin fluorescence; stronger effect = lower value. AID 1347041. P00338; in the data active = activity change below about -30%; inconclusive = mostly about -25% to -30%;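 also: plate controls were DMSO wells for no effect and wells without enzyme for full effect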
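Human LDH5 (2 nM) was incubated with 0.06 mM NADH and 0.2 mM pyruvate for 5 min at room temperature in Tris pH 7.4. Remaining NADH was coupled through diaphorase/resazurin, and resorufin fluorescence was read at 0 and 20 min.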
PI4K2A block = PI4K2A (human) kinase inhibition; purified PI4K2A, ADP-Glo luminescence, 1 h; stronger effect = lower value; activity change, negative = inhibition, % at 76.9 µM; 420,000 compounds, 0.13% hits; in the data active = activity change below about -50%; inconclusive = mostly about -30% to -49%;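 also: -100% = wells without enzyme as full effect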
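In this quantitative HTS, ADP production by PI4K2A was quantified luminescently after 1 h at ambient temperature; 100 microM adenosine served as plate-quality control.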
D3 ag = agonists of human D3 dopamine receptor | P35462 | D3R DiscoveRx beta-arrestin cells, luminescence, 90 min | max activation, % | 410,000 compounds, 0.58% hits; in the data active = max activation above about 30%; also: 0% is about no effect
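Cells at 1500/well, incubated overnight, then treated with pinned compounds (dopamine as control) for 90 min at 37 degrees C. DiscoveRx reagent added for 30 - 60 minutes at room temperature; luminescence read.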
PI5P4K alpha inh = blocks human PI5P4K alpha kinase activity. PI5P4Kalpha enzyme, ADP-Glo luminescence, 60 min; stronger effect = lower value. AID 652105. max response, %. 330,000 compounds, 1.2% hits; active = max response of -50% or lower; inconclusive = between -30% and -50%; inactive = -30% or higher; also: value at the top dose of about 77 µM; % is scaled to controls: 0 for no effect and ±100 for the full control effect
Target sequence (P48426 whole entry, looked up): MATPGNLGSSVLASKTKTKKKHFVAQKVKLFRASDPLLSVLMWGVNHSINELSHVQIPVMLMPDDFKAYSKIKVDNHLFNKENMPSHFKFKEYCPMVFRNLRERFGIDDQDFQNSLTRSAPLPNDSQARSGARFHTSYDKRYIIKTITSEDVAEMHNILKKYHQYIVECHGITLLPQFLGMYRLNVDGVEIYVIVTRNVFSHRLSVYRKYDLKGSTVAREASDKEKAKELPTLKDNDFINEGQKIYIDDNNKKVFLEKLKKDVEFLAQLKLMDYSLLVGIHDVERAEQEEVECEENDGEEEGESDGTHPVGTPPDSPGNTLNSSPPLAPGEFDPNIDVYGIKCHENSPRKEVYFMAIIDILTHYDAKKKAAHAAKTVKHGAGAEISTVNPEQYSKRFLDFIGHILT
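Controls without substrate or without enzyme flank wells where PI5P4Kalpha converts substrate using 5 microM ATP (final). Incubation lasts 60 minutes at room temperature; ADP formed is read by ADP-Glo luminescence.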
* marks the source's active call; other numbers are inactive results; u = inconclusive; x = no result shown; ! = not active in a repeat.

SMILES	D3 antag	LDHA block	PI4K2A block	D3 ag	PI5P4K alpha inh
O=C(O)c1ccccc1C(=O)N1CCN(c2cccc(Cl)c2)CC1	-55*	1	6	-18	3
Cc1c(NC(=O)CC(O)(C(F)(F)F)C(F)(F)F)c(=O)n(-c2ccccc2)n1C	-13	-1	2	2	x
COc1cc(OC)nc(Nc2nc(C(N)CCc3ccccc3)cs2)n1 (stereo not given)	7	-8	6	34*	-4
O=C(O)COc1ccccc1C(Nc1cccnc1)c1cc(Cl)c2cccnc2c1O (stereo not given)	-4	11	-16	19	-64*
Cc1ccc(OC(C)c2nc(-c3ccc(Br)o3)no2)cc1C (stereo not given)	x	11	x	x	x
COc1ccc(CN2CCCCCC2)c(C)c1C	-75*	-18	0	-36	x
Cc1ccc(CN2CCC(CN)CC2)cc1	x	7	x	x	x
OCCn1c(-c2ccc(F)cc2)csc1=Nc1ccccc1	-11	-3	0	-2	1
COC(=O)C(C(C)=O)C1=C/C(=N\S(=O)(=O)c2ccc(C)cc2)c2ccccc2C1=O (stereo not given)	13	45	-5	5	x
CC(C)NC(=O)c1ccccc1NC(=O)C1CCN(S(=O)(=O)Cc2ccc(F)cc2)CC1	x	10	x	x	x
Cc1ccc(Nc2cc(C)nc3nc(-c4ccco4)nn23)c(Cl)c1	x	-10	x	x	x
Cc1ccc(NC(=O)CCc2c(C)c3ccc(C)cc3oc2=O)c(F)c1	x	-3	x	x	x
CN(C)C(=O)CSc1nc(-c2ccccc2)nc2c1CCCC2	-19	-4	-1	-2	0
Cn1nc(-c2ccc(N3CCCC3)c([N+](=O)[O-])c2)c2ccccc2c1=O	x	10	x	x	x
Cc1ccc(-n2c(C3CC3c3ccc(Cl)cc3)n[nH]c2=S)cc1 (stereo not given)	-61*	8	2	2	x
COC(=O)c1ccc(NC(=O)C[n+]2ccccc2C)cc1	-59*	-6	3	-5	-2
CCCCCCCCCCCCCCCCCCNc1ccn(C2OC(COP(=O)(O)OCC3OC(n4cc(F)c(=O)[nH]c4=O)CC3O)C(O)C2O)c(=O)n1 (stereo not given)	u	4	-13	-9	-69*
Cc1c(C(=O)NCC(c2ccco2)N2CCCC2)sc2ccccc12 (stereo not given)	-64*	6	10	-24	6
COc1ccc2[nH]c(O)c(N=NC(=O)c3ccc(NS(=O)(=O)c4cccs4)cc3)c2c1	7	2	-30	3	-88*
Cc1ccc(OCCC(=O)OCC(=O)NCCNC(=O)COC(=O)CCOc2ccc(C)cc2)cc1	-61*	-10	-3	3	-1
Cc1c(CC(=O)NCCCC(=O)O)c(=O)oc2cc3occ(-c4ccccc4)c3cc12	-21	-5	-1	-6	-6
O=C(Cn1nc(C(=O)O)c2ccccc2c1=O)NC1CCCCCC1	x	6	x	x	x
COc1cccc(NC(=O)/C=C/c2ccco2)c1	-3	-3	-3	-1	-4
COc1cc(/C=N/Nc2nc3ccccc3s2)cc([N+](=O)[O-])c1O	-1	-7	-5	2	-51*
CCOc1ccc(N(CCCCO)C(=S)NC(=O)c2ccc(C)c(Br)c2)cc1	-24	-3	7	35*	-3
SMILES	D3 antag	LDHA block	PI4K2A block	D3 ag	PI5P4K alpha inh
O=C(O)c1cccc(NC2=C(Cl)C(=O)c3ccccc3C2=O)c1	-90*	9	-27	-29	-69*
Cc1ccc(CNc2nc(N)c([N+](=O)[O-])c(NCCO)n2)cc1	2	-2	2	-12	u
C=Cc1ccc(C2=CC(=O)C[C@H](c3ccc(OC)cc3)C2)cc1	-52*	-3	-6	-27	3
Nc1nc2c(s1)CCCCCCCCCC2	-13	-9	2	5	-6
CN1CCc2cccc3c2[C@H]1Cc1ccc(O)c(O)c1-3	-20	18	-2	76*!	-56*!
COc1ccc2cc3cc(C(=O)NCCN4CCN(Cc5ccccc5)CC4)oc3nc2c1	-61*	-1	8	-12	7
CCN1CCN(C(=O)c2ccc3c(c2)N(Cc2ccc(Cl)cc2)C(=O)c2ccccc2S3(=O)=O)CC1	x	1	1	-14	x
CCCc1nc2ccc(C)cn2c1Cc1cccc(F)c1	5	-2	-7	-4	-3
Cn1c(C(=O)N2CCN(C(=O)c3ccccc3)CC2)cc2ccccc21	x	-8	x	x	x
CCCCCCSc1ccc([C@H]2N[C@@](Cc3ccccc3)(C(=O)OC)[C@H]3C(=O)N(C)C(=O)[C@@H]23)cc1	-51*	4	-3	-6	11
CCOC(=O)SC1=N/C(=C\c2ccc(N(C)C)cc2)C(=O)S1	-54*	3	-7	-45	x
COc1ccc(C)cc1NC(=O)c1ccc(Br)o1	x	-2	x	x	x
C=C(C)Cn1c(SCC(=O)OCc2ccccc2)nc2c1c(=O)n(C)c(=O)n2C	x	-7	x	x	x
CCC(=O)NC(c1ccc(Br)o1)c1cc(Cl)c2cccnc2c1O (stereo not given)	x	8	x	x	x
COc1ccc2nc(SCC(=O)Nc3nc(C)cs3)[nH]c2c1	x	1	x	x	x
CSc1ccc(C(=O)C2CCCN(C(=O)Cn3cnnn3)C2)cc1 (stereo not given)	-7	1	-4	0	6
Cc1cccc2sc(NNC(=O)c3cc(-c4cccs4)nc4ccccc34)nc12	126	0	-6	46*	-2
COc1ccccc1NC(=O)c1c(C)cc(C)nc1SCC(=O)NC1CCCCC1	x	-7	x	x	x
COc1ccc(NC(=S)N(CCC(C)C)C2CCN(C(C)C)CC2)cc1	-54*	2	1	-16	0
Cc1ccc(NS(=O)(=O)c2ccc(C(=O)NC3CCN(Cc4ccccc4)CC3)cc2)cc1	-68*	-5	3	-4	0
CCCCN(C)S(=O)(=O)c1ccc(C(=O)Nc2ccc(Cl)c3ncsc23)cc1	x	-11	x	x	x
CC(C)(C)NCCOc1ccc(Br)cc1	-52*	-18	3	-10	7
CCOc1ccc(C2C(C(=O)c3ccc(C)o3)=C(O)C(=O)N2c2nc(C)c(C(=O)OC)s2)cc1 (stereo not given)	2	0	3	7	-27
CCN1CCSc2ccc(C(=O)NCc3ccc(OC(C)C)cc3)cc21	-77*	1	-1	-13	-5
O=C(NCC(=O)N1CCN(CCOc2ccccc2)CC1)c1ccc(N2CCCC2=O)cc1	x	1	x	x	x
CN=C1S/C(=C/C(=O)OC)C(=O)N1C	x	-2	x	x	x
CC(C)OC(=O)c1cc(NC(=S)Nc2ccc([N+](=O)[O-])cc2)cc(C(=O)OC(C)C)c1	-63*	3	-1	3	8
CC(c1nc2ccccc2o1)N1C(=O)c2ccccc2C1=O (stereo not given)	-53*	-7	-2	12	x
CC(=O)NCC(=O)N(c1ccc(C)cc1)C1(C(=O)Nc2ccccc2C)CCCCC1	x	1	x	x	x
